Screening data deposited in PubChem BioAssay by several laboratories.
SRC2 inh: inhibition of GAL4-SRC2 driven luciferase reporter, primary screen, SRC2 inhibitor project, cell-based, luminescence. HEK293 GAL4-SRC2 luciferase reporter. 370,000 compounds, 0.17% hits. Nuclear receptor coactivator 2 (Homo sapiens), Q15596. inhibition, % at 9 µM. AID 651957, 2012;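 active means inhibition above the mean inhibition of all tested compounds plus 3 SD, set per campaign, cut at about 52% in these data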;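 further: 0% = DMSO treated cells and 100% = cells given Gossypol at 36 µM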
NCOA1 inh: SRC1 coactivator transcriptional activity inhibitors, primary screen, cell-based, luminescence | Nuclear receptor coactivator 1 (Homo sapiens), Q15788 | HEK293 GAL4-SRC1 luciferase reporter | inhibition, % at 3.6 µM | 360,000 compounds, 0.12% hits | AID 588354, 2011;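 active means inhibition above the campaign mean plus 3 SD, with each screening campaign given its own cutoff, cut at about 60% in these data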;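 further: 0% = DMSO treated cells and 100% = gossypol at 36 µM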
NCOA3 inh: SRC3 coactivator transcriptional activity inhibitors, primary screen, cell-based, luminescence; Nuclear receptor coactivator 3 (Homo sapiens), Q9Y6Q9; HEK293 GAL4-SRC3 luciferase reporter; inhibition, % at 3.6 µM; 360,000 compounds, 0.17% hits;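 active means inhibition above a per-campaign cutoff, the mean of all compounds plus 3 SD, cut at about 60% in these data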;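 further: 0% = DMSO-treated cells and 100% = gossypol-treated cells at 36 µM; higher means less SRC3-driven luciferase light from the GAL4 reporter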
COUP-TFII inh: NR2F2 transcriptional activity inhibitors, primary screen, cell-based, luciferase reporter, HEK293T, luminescence; AID 686940, 2013; COUP transcription factor 2 (Homo sapiens), P24468; 370,000 compounds, 0.7% hits; HEK293T NGFI-A luciferase reporter; inhibition, % at 8.6 µM;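 active means inhibition above a per-plate cutoff, mean inhibition of test wells between control levels plus 3 SD, cut at about 38% in these data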;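 further: cells cotransfected with COUP-TFII expression vector driving the NGFI-A reporter; 0% = median of COUP-TF2 test wells and 100% = reporter-only cells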
Gli-Sufu block: Gli-Sufu pathway antagonists, primary screen, luciferase luminescence, Sufu-KO-LIGHT cells, uHTS; inhibition, % at 5 µM; AID 588413, 2011; Sufu-KO-LIGHT fibroblasts, Gli luciferase reporter luminescence; 340,000 compounds, 0.74% hits;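 active means inhibition above about 55%, limit read from the data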;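 further: 0% = DMSO-treated cells and 100% = wells with medium but no cells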
LRH-1 inv ag: LRH-1 (NR5A2) inverse agonists, primary screen, cell-based, luminescence, HEK293T, StAR-luciferase reporter. Nuclear receptor subfamily 5 group A member 2 (Homo sapiens), O00482. LRH-1 transfected, 24 h. inhibition, % at 3.6 µM. 360,000 compounds, 0.13% hits;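 active means inhibition above the mean inhibition of all tested compounds plus 3 SD, cut at about 73% in these data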;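 further: 0% = DMSO wells and 100% = reporter-only cells lacking LRH-1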
Target sequence (O00482 whole entry, looked up): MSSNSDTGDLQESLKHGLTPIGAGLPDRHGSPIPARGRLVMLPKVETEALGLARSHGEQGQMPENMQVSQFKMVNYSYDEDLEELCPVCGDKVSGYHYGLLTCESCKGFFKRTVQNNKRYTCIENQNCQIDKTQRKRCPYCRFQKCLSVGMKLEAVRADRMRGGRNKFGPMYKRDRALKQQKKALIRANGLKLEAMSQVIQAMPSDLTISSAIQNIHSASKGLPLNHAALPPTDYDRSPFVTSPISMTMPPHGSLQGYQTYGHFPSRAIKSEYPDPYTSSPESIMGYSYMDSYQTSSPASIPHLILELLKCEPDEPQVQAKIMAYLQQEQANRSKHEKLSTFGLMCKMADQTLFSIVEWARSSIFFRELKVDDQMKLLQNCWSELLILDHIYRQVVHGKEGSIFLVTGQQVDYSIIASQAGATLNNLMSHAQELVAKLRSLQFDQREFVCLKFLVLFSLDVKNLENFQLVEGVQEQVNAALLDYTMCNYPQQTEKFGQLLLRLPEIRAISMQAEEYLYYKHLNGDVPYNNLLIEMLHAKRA
Gli-Sufu confirm: Gli-SUFU pathway antagonists, confirmation, single concentration, luciferase luminescence, Sufu-KO-LIGHT cells; shares compounds with Gli-Sufu block; Gli luciferase reporter; inhibition, % at 5 µM; 2,500 compounds, 40% hits; AID 602428, 2012;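 active means mean inhibition at 5 µM reaching about 45%, limit read from the data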;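 further: plate controls were DMSO-treated cells for no effect and wells lacking cells for full effect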
Gli cytotox: cytotoxicity in Sufu-KO-LIGHT cells, confirmation, cytotoxicity control for Gli-SUFU antagonist project, cell-based, ATP luminescence, single concentration | 2,500 compounds, 32% hits | shares compounds with Gli-Sufu block | cytotoxicity, % at 5 µM;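 active means mean cytotoxicity at 5 µM above about 25%, limit read from the data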;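 further: cells exposed to compound overnight for roughly 16 to 18 hours; plate controls were DMSO wells with cells for no effect and medium without cells for full effect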
Wnt3a cs: Wnt3a reporter signal inhibition, confirmation, counter-screen for Gli-SUFU antagonist project, Wnt-LIGHT cells, luminescence, single concentration; shares compounds with Gli-Sufu block; Wnt3a-driven luciferase reporter; inhibition, % at 6.25 µM; 2,500 compounds, 20% hits; AID 651995, 2013;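 active means mean inhibition above about 25%, limit read from the data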
* hit, by the source's call. Hits are enriched below; roughly 1.3% of the tested compounds scored in any of these assays.

Results for CC(C)(C)[C@]1(O)C[C@@H]2OC(=O)C[C@@]23C(=O)O[C@@H]2OC(=O)[C@@H](O)C213 (some centres not stated) ?
SRC2 inh: -12.8; NCOA1 inh: 6.2; NCOA3 inh: -0.6; COUP-TFII inh: 11.8; Gli-Sufu block: 30.9; LRH-1 inv ag: 4.4

Results for CCOc1ccc(-n2c(O)c(C=Nc3ccc(N(CC)CC)cc3)c(=O)[nH]c2=O)cc1 ?
SRC2 inh: -19.3; NCOA1 inh: 8.4; NCOA3 inh: 0.9; COUP-TFII inh: -10.5; Gli-Sufu block: 97.4*; LRH-1 inv ag: -6.5; Gli-Sufu confirm: 10.9; Gli cytotox: 16.7; Wnt3a cs: -11.8

What do the screens show for `CSc1ncc(Cl)c(C(=O)O)n1`?
SRC2 inh: -18.5; NCOA1 inh: -26.3; NCOA3 inh: -4.1; COUP-TFII inh: 1.5; Gli-Sufu block: 54.5; LRH-1 inv ag: 14.6; Gli-Sufu confirm: 34.3; Gli cytotox: -4.4; Wnt3a cs: 10.7

Results for C[C@H](Cc1ccc(OCC(=O)O)cc1)NC[C@H](O)c1cccc(Cl)c1 ?
SRC2 inh: -18.3; COUP-TFII inh: -19.5

What do the screens show for `COP(=O)(NC(C)=O)SC` (configuration not stated)?
SRC2 inh: -16.1; NCOA1 inh: 9.4; NCOA3 inh: 4.6; COUP-TFII inh: 3.9; Gli-Sufu block: 0.1; LRH-1 inv ag: 12.3

How did CN(C)c1ccc(/C=C/C=C/c2sc3ccccc3[n+]2C)cc1 do in these assays?
SRC2 inh: 8.7; NCOA1 inh: 31.8; NCOA3 inh: 38.7; COUP-TFII inh: 27.6; Gli-Sufu block: 82.5*; LRH-1 inv ag: 46.9; Gli-Sufu confirm: 83.8*; Gli cytotox: 39.8*; Wnt3a cs: 48.1*

What do the screens show for `Cc1nc(-c2cccc(CN(C)C(=O)Oc3ccc([N+](=O)[O-])cc3)c2)no1`?
SRC2 inh: 8.5; COUP-TFII inh: 7.2; LRH-1 inv ag: 22.3

Results for CC(=O)c1c(C)n(Cc2ccccc2)c2ccc(O)cc12 ?
SRC2 inh: 16.9; NCOA1 inh: 17.2; NCOA3 inh: 28.5; COUP-TFII inh: 8.9; Gli-Sufu block: -6.4; LRH-1 inv ag: 0.6

How did CC(C)Cc1nnc(NC(=O)CCC(=O)N2CCC3(CC2)OCCO3)s1 do in these assays?
SRC2 inh: -36.0; NCOA1 inh: 5.0; NCOA3 inh: 14.9; COUP-TFII inh: 2.9; Gli-Sufu block: -3.8; LRH-1 inv ag: -26.2

Results for C[n+]1c(-c2ccccc2)sc2ccccc21 ?
SRC2 inh: 4.7; NCOA1 inh: 9.9; NCOA3 inh: -8.2; COUP-TFII inh: 15.2; Gli-Sufu block: 0.4; LRH-1 inv ag: 12.5

How did OC(c1ccccc1)(c1ccc(Cl)cc1)C1CN2CCC1CC2 (configuration not stated) do in these assays?
SRC2 inh: -15.9; NCOA1 inh: 9.1; NCOA3 inh: 26.6; COUP-TFII inh: 5.0; Gli-Sufu block: 58.3*; LRH-1 inv ag: 8.8; Gli-Sufu confirm: 26.6; Gli cytotox: 21.6; Wnt3a cs: -43.5

What do the screens show for `Cc1ccc(N2C(=O)NC(=O)/C(=C\c3cc(C)n(-c4sc5c(c4C#N)CCCC5)c3C)C2=O)cc1`?
SRC2 inh: -6.4; NCOA1 inh: -1.1; NCOA3 inh: 3.1; COUP-TFII inh: 12.6; Gli-Sufu block: 58.7*; LRH-1 inv ag: -4.7; Gli-Sufu confirm: 53.0*; Gli cytotox: 42.3*; Wnt3a cs: -44.6

What do the screens show for `CSc1ncc(Br)c(N2CC2)n1`?
SRC2 inh: -15.7; NCOA1 inh: -13.0; NCOA3 inh: -3.9; COUP-TFII inh: -0.1; Gli-Sufu block: -0.7; LRH-1 inv ag: -4.3

How did CCOP(=O)(OCC)C(O)c1cccc([N+](=O)[O-])c1 (configuration not stated) do in these assays?
SRC2 inh: -8.1; NCOA1 inh: -13.8; NCOA3 inh: -3.8; COUP-TFII inh: 6.8; Gli-Sufu block: 57.5*; LRH-1 inv ag: -8.5; Gli-Sufu confirm: 12.2; Gli cytotox: 25.0*; Wnt3a cs: -34.5

What do the screens show for `CCN1C(=O)NC(=O)/C(=C/c2cc(C)n(-c3sc(C)c(C)c3C#N)c2C)C1=O`?
SRC2 inh: 2.6; NCOA1 inh: -38.6; NCOA3 inh: -3.7; COUP-TFII inh: -15.4; Gli-Sufu block: 0.1; LRH-1 inv ag: -19.9

What do the screens show for `N/C(=N\N=C\c1ccc(O)cc1O)N[N+](=O)[O-]`?
SRC2 inh: 3.9; NCOA1 inh: 3.7; NCOA3 inh: -17.0; COUP-TFII inh: 9.3; Gli-Sufu block: 55.3*; LRH-1 inv ag: 2.8; Gli-Sufu confirm: 14.4; Gli cytotox: 15.2; Wnt3a cs: 42.1*

Results for C=C1C(C)C2C(Cc3ccccc3)NC(=O)C23OC(=O)/C=C/C(O)CCCC(C)C/C=C/C3C1O (configuration not stated) ?
SRC2 inh: 10.2; NCOA1 inh: -2.5; NCOA3 inh: 34.0; COUP-TFII inh: 3.0; Gli-Sufu block: 36.4; LRH-1 inv ag: 27.3

Results for CCOP(=O)(CCP(=O)(OCC)OCC)OCC.C[CH2][Sn]([Cl])([Cl])[CH2]C ?
SRC2 inh: -42.2; NCOA1 inh: -24.5; NCOA3 inh: -10.9; COUP-TFII inh: 20.7; Gli-Sufu block: 63.4*; LRH-1 inv ag: 39.7; Gli-Sufu confirm: 62.5*; Gli cytotox: 13.5; Wnt3a cs: -25.5

How did C[C@]12CC[C@H](O)CC1=CC(=O)C1C2CC[C@]2(C)C(=O)[C@H](O)CC12 (some centres not stated) do in these assays?
SRC2 inh: 7.9; NCOA1 inh: 11.4; NCOA3 inh: 5.1; COUP-TFII inh: -9.0; Gli-Sufu block: 9.5; LRH-1 inv ag: -22.2

How did O=C(c1ccc(Cl)cc1)C1CCCN(Cc2cccc3cccnc23)C1 (configuration not stated) do in these assays?
SRC2 inh: 23.6; NCOA1 inh: 5.7; NCOA3 inh: 30.2; COUP-TFII inh: 8.6; Gli-Sufu block: 7.5; LRH-1 inv ag: 15.2

Results for S=P(N1CCCCCC1)(N1CC1)N1CC1 ?
SRC2 inh: 7.3; NCOA1 inh: 8.9; NCOA3 inh: 3.1; COUP-TFII inh: 3.1; Gli-Sufu block: 4.0; LRH-1 inv ag: 5.2
